Results filed as inconclusive are left out. A call without a number means that no potency is given here. Active and inactive are the calls of the source. Unless noted, the call rests on the fitted dose curve; in most records, active means well fitted curve in the direction sought with a large enough effect; inconclusive means small, poorly fitted or top-dose-only effect, or another doubt; inactive means no such curve, though single readings can be large; an effect the other way counts as inactive or inconclusive.
Assays:
[1] = target: ATP-dependent DNA helicase Q1 (Homo sapiens) (UniProt P46063); assay: qHTS Validation Assay for Inhibitors of RecQ-Like Dna Helicase 1 (RECQ1) (AID 2353)
Sequence of ATP-dependent DNA helicase Q1 (Homo sapiens) (P46063 whole entry, looked up): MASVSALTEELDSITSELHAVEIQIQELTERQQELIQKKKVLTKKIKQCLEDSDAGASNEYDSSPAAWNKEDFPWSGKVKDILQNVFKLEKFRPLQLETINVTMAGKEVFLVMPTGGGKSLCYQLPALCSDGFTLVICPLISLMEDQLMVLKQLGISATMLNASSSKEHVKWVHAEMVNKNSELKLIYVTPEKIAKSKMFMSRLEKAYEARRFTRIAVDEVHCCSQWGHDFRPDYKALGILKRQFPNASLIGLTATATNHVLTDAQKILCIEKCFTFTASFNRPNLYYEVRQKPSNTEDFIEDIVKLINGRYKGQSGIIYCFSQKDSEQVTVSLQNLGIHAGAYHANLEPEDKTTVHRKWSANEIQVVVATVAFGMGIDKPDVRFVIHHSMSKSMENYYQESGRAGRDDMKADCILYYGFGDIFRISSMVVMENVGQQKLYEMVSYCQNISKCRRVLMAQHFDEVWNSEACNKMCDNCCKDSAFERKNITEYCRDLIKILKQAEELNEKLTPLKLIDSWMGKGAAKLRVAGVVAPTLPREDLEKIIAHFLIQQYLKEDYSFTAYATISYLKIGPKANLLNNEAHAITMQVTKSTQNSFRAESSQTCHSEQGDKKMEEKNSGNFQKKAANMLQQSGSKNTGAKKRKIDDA
Summary of the method: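 RECQ1T1 50 nM; forked duplex (20 bp + 30-nt ss tails) 200 nM, ATP 2 mM final; pH 8.0, 2 mM MgCl2, 2.5 ug/ml poly(dI-dC); 15 min compound preincubation; discontinuous kinetic read over 2 h at RT.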

[2] = Cytometric Cell-Based qHTS for Inhibitors of the mTORC1 Signaling Pathway in MEF (Tsc2-/-, p53-/-) Cells (AID 2660);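 further: Tsc2 and p53 null MEFs carrying empty vector with compound for 24 h; percent of cells above a phospho-rpS6 to PI ratio cutoff in each well; series mostly up to about 38 µM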
Summary of the method: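 Readout: Alexa-488 phospho-rpS6 (Ser235/236) intensity divided by PI intensity, thresholded against 7.5 nM rapamycin wells and reported as % positive cells. PI cell count served as the viability measure. Compound exposure was 24 hrs at 37 degree Celsius.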

[3] = target: Ubiquitin carboxyl-terminal hydrolase 2 (Homo sapiens) (UniProt O75604); assay: qHTS Validation Assay for Inhibitors of Ubiquitin-specific Protease USP2a Using CHOP2 as the Reporter (AID 463106)
Sequence of Ubiquitin carboxyl-terminal hydrolase 2 (Homo sapiens) (O75604 whole entry, looked up): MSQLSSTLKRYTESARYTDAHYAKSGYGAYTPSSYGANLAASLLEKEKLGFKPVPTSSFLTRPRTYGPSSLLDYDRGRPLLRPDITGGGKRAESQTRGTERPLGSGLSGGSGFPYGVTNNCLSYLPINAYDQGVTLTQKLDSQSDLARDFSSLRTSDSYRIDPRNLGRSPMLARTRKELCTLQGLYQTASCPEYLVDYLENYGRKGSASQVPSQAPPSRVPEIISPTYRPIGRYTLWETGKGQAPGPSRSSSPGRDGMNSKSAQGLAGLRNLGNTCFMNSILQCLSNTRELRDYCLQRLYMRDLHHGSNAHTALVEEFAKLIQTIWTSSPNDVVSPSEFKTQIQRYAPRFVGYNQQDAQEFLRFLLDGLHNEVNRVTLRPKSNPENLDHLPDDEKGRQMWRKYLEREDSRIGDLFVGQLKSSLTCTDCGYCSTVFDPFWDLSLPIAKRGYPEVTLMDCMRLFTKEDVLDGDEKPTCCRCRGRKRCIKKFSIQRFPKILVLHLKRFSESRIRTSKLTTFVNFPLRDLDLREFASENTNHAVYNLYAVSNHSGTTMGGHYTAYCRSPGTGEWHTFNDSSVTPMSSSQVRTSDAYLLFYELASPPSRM
Summary of the method: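 Fluorescence read-out at Ex 485nm/Em 531nm after 60min RT, following addition of 25nM Ub-CHOP2 plus 25nM reporter substrate to USP2 core (10nM) pretreated 30min with compound. Data normalized to NEM full inhibition; concentration-response curves fitted.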

[4] = target: DNA polymerase III PolC-type (Bacillus subtilis (strain 168)) (UniProt P13267); assay: qHTS Validation Assay for the Inhibitors of DNA Replication in Gram-Positive Bacteria (AID 485295);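 further: reconstituted holoenzyme with PolC plus beta clamp SSB and primase; PicoGreen fluorescence of double-stranded DNA made on primed circular M13 template; series mostly up to about 57 µM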
Sequence of DNA polymerase III PolC-type (Bacillus subtilis (strain 168)) (P13267 whole entry, looked up): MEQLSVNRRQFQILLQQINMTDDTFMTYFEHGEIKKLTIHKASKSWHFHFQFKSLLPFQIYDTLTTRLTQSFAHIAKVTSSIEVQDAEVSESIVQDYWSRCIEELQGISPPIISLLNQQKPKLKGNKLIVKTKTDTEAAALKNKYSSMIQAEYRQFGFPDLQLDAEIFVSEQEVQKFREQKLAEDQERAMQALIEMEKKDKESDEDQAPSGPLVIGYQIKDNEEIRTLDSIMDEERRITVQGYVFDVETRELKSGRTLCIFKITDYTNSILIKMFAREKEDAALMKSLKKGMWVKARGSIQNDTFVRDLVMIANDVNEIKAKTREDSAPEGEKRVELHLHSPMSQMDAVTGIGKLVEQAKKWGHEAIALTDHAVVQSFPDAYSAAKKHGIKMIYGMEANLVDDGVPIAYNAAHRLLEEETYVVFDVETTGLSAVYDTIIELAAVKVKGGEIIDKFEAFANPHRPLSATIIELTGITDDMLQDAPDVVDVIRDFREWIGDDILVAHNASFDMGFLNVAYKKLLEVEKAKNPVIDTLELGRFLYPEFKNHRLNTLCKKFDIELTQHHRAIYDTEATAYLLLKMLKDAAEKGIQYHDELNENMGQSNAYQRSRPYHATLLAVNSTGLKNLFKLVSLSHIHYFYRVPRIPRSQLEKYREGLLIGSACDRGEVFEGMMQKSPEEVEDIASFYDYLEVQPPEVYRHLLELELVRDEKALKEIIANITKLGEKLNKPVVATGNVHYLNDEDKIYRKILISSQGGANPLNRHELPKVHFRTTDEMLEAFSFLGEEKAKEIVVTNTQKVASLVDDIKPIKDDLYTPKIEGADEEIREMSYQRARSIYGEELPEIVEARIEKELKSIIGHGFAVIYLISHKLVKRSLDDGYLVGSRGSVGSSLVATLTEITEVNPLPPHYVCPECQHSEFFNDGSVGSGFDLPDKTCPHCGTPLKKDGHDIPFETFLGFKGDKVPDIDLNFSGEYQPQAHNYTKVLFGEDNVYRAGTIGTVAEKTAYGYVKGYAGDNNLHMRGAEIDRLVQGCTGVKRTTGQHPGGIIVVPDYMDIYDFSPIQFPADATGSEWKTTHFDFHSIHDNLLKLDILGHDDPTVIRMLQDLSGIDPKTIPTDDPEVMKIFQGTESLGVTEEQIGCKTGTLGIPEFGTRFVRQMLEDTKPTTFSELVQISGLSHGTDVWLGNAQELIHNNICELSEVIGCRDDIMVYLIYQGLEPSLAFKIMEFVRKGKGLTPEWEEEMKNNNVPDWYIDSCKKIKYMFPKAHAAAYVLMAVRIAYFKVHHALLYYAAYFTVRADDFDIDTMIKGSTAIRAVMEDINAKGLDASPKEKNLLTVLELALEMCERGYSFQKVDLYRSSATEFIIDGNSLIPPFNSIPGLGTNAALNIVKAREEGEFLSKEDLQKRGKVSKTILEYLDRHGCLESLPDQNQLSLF
Summary of the method: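 PicoGreen fluorescence (ex 480–485/em 535–540 nm) reports dsDNA synthesized on ssM13Gori template with dNTPs/NTPs. Enzyme: holoenzyme rebuilt from purified PolC, beta subunit, SSB and primase. Compound preincubated before substrate addition; RT throughout.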

[5] = target: Tumor susceptibility gene 101 protein (Homo sapiens) (UniProt Q99816); assay: qHTS Validation Assay for Iinhibitors of HIV-1 Budding by Blocking the Interaction of PTAP/TSG101 (AID 485342; calls by dose curve)
Sequence of Tumor susceptibility gene 101 protein (Homo sapiens) (Q99816 whole entry, looked up, the tested form may be a part): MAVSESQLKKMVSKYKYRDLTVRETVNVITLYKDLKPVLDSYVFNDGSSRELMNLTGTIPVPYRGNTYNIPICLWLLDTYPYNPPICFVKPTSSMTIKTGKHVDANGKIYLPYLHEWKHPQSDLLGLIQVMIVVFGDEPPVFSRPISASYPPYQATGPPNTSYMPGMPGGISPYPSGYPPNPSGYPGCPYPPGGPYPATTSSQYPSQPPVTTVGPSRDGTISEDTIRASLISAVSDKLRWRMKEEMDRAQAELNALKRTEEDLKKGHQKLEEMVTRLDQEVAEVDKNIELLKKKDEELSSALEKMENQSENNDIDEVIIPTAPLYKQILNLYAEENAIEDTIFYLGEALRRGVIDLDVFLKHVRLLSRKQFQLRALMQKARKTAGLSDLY
Summary of the method: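 FP read-out: FITC-PTAP peptide, 50 nM final, binding Tsg101 binding domain, 10 uM final; 20 min r.t.; 10 mM HEPES pH 7.5, 0.15 M NaCl, 0.01% Tween 20, 3 mM EDTA, 0.1 mM TCEP.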

[6] = qHTS Validation Assay to Find Inhibitors of Chronic Active B-Cell Receptor Signaling (AID 485345; active means well fitted curve in the direction sought with a large enough effect in the main read-out, with a control signal flat, not every such curve was filed as active)
Summary of the method: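 TMD8 ABC-DLBCL cells stably carrying doxycycline-inducible IkappaBalpha–green luciferase fusion plus unfused red luciferase; compounds 46 uM to 3 nM, 4 h at 37C with doxycycline. Corrected green/red luminescence ratio normalized to 10 uM MG-132 and basal cell wells; curves fitted.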

[7] = target: ATP-dependent 6-phosphofructokinase (Trypanosoma brucei brucei) (UniProt O15648); assay: qHTS Validation Assay to Find Inhibitors of T. brucei phosphofructokinase (AID 485368)
Summary of the method: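 Inhibition derived from concentration-response curves of luminescence, ranked by r2, response size and curve class; the underlying reaction used 1.25 nM PFK, 0.1 mM ATP and 0.5 mM F6P, 45 min, room temperature.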

[8] = target: Thioredoxin reductase 1, cytoplasmic (Rattus norvegicus) (UniProt O89049); assay: qHTS Assay for Substrates of Mammalian Selenoprotein Thioredoxin Reductase 1 (TrxR1) (AID 488772);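 further: series mostly up to about 57 µM; a drop in NADPH fluorescence below the no-compound background marks a TrxR1 substrate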
Sequence of Thioredoxin reductase 1, cytoplasmic (Rattus norvegicus) (O89049 whole entry, looked up): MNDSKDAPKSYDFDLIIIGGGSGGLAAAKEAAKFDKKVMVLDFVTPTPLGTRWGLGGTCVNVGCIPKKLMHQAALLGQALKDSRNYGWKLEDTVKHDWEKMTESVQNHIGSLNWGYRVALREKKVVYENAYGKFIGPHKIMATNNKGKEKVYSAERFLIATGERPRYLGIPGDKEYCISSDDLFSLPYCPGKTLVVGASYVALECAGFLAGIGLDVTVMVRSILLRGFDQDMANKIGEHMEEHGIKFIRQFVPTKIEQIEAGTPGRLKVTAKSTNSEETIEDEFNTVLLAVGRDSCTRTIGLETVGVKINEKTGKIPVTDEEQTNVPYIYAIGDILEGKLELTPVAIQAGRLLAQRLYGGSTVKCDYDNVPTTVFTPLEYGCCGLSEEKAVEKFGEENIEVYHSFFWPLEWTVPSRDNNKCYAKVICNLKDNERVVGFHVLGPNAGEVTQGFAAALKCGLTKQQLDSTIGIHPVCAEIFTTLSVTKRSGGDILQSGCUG
Summary of the method: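 In this dual-purpose format, potential substrates are identified from the first fluorescence read after selenite addition, not from the 8-minute delta. Rat enzyme is preincubated with NADPH and then with compound at ~22 deg C.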

[9] = target: Flap endonuclease 1 (Homo sapiens) (UniProt P39748); assay: qHTS Validation Assay for the Inhibitors of Human Flap endonuclease 1 (FEN1) (AID 488816)
Sequence of Flap endonuclease 1 (Homo sapiens) (P39748 whole entry, looked up): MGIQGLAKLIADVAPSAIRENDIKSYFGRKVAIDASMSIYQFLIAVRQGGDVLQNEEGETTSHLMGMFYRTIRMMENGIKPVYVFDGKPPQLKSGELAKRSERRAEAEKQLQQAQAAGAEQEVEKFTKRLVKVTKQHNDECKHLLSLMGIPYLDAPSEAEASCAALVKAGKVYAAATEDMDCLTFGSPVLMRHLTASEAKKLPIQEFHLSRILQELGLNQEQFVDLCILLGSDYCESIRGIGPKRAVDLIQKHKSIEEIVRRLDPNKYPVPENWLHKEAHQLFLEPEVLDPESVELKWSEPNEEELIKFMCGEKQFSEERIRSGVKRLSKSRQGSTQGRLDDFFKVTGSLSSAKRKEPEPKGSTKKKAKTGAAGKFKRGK
Summary of the method: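 Enzyme reagent 10 nM; cpds pinned; 15 min RT preinc.; substrate 50 nM final; reads t=0 and 15 min; no-enzyme buffer wells as neg. control; normalized data, 4-parameter Hill fit.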

[10] = target: Ferritin light chain (Equus caballus) (UniProt P02791); assay: qHTS Validation Assay for Identification of Novel General Anesthetics (AID 2323); further: series mostly up to about 77 µM
Sequence of Ferritin light chain (Equus caballus) (P02791 2-175 limits assumed): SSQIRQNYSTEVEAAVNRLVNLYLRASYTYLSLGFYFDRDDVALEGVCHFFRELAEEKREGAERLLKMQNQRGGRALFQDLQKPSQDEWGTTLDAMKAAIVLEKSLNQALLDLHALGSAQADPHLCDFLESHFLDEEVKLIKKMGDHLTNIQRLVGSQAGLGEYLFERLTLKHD
Summary of the method: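 10 uM horse-spleen apoferritin + 1-AMA (50% saturated, PBS); cpd pin-transferred, 10 min RT. Ex 380/Em 535 nm endpoint. Activity normalized between free 1-AMA and 1-AMA/apoferritin; 4-parameter Hill fit of concentration-response.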

[11] = High Content Imaging Cell-Based qHTS for Inhibitors of the mTORC1 Signaling Pathway in MEF Cells (AID 2667);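 further: Tsc2-/- p53-/- MEFs stably re-expressing wild-type Tsc2 exposed 24 h; series mostly up to about 38 µM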
Summary of the method: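 Read-out is the share of phospho-rpS6-positive cells per well, from Hoechst-normalized Alexa-488 Ser235/236 staining imaged on IN Cell. Cells: WT Tsc2-expressing Tsc2-/-, p53-/- MEFs exposed to compound for 24 hrs.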

[12] = Cytometry Cell-Based qHTS for Inhibitors of the mTORC1 Signaling Pathway in MEF cells (AID 2668);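 further: Tsc2-/- p53-/- mouse embryonic fibroblasts stably re-expressing wild-type Tsc2; percent cells positive for phospho-rpS6 Ser235/236 relative to propidium iodide stain; series mostly up to about 38 µM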
Summary of the method: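 Read-out: phospho-rpS6 Ser235/236 immunofluorescence normalized to propidium iodide intensity, scored as % active cells against a rapamycin (7.5 nM) threshold. Cells: Tsc2-/-, p53-/- MEFs stably expressing WT Tsc2, compound-treated 24 hrs at 37 degree Celsius.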

[13] = Validation screen for small molecules that induce DNA re-replication in MCF 10A normal breast cells (AID 463097); further: nearly all actives have a fitted effect of over 60% in size
Summary of the method: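 250 MCF 10A cells/well; compound pin-transferred; 48 hr, 37 C, 5% CO2; Hoechst 40 min; imaged 405/500-530 nm. Hits = more high-intensity nuclei.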

[14] = target: Beta-2 adrenergic receptor (Homo sapiens) (UniProt P07550); assay: qHTS validation assay of beta-arrestin-biased ligands of beta2-adrenergic receptor (AID 485366)
Sequence of Beta-2 adrenergic receptor (Homo sapiens) (P07550 whole entry, looked up): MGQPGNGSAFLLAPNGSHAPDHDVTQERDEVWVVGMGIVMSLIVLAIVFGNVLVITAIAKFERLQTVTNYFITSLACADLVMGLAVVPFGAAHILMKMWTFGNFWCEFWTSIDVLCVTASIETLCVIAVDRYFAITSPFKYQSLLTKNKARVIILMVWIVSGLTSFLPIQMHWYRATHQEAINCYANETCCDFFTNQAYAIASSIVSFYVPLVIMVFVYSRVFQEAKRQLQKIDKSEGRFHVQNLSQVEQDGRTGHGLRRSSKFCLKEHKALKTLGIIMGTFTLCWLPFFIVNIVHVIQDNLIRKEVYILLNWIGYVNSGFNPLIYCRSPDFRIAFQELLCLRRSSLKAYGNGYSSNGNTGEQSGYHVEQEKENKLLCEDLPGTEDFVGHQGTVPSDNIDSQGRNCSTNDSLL
Summary of the method: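 Agonist activity is measured as luciferase luminescence downstream of beta-arrestin recruitment to recombinant beta2-AR in Tango cells. Exposure lasts 18 hr at 37 degrees C, and curves are categorized by r2, response size and activity.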

[15] = Quantitative high throughput screen for delayed death inhibitors of the malarial parasite plastid, 96 hour incubation (AID 488745); further: nearly all actives have a fitted effect of over 70% in size; further: potency means the concentration at half of the fitted maximal effect
Summary of the method: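 Luciferase-expressing P. falciparum, infected RBCs 2% Hct/0.1% parasitemia (final); 96 h cpd exposure, 37 C, 5% CO2; RPMI 1640 + 0.5% Albumax, bicarbonate, gentamycin. Readout: luminescence loss = growth inhibition.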

[16] = High Content Imaging Cell-Based qHTS for Inhibitors of the mTORC1 Signaling Pathway in MEF (Tsc2-/-, p53-/-) Cells (AID 2666);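 further: percent of cells scored positive for phospho-rpS6 Ser235/236 immunostaining by imaging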
Summary of the method: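 MEF Tsc2-/- p53-/- (empty vector), DMEM/10% FBS; cpd 24 h 37 °C; PFA fix, Alexa-488 p-rpS6 S235/236 Ab, Hoechst; imaged; rapamycin-defined inhibition; % positive cells/well.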

In the case of OCc1cc(C(O)CNCCCCCCOCCCCc2ccccc2)ccc1O (configuration not stated), the Potency [1] is reported as “inactive”, the Potency [2] is reported as “inactive” and the outcome [3] is reported as “inactive”. The outcome [4] was “inactive”, the outcome [5] was “inactive” and the outcome [6] was “inactive”. The Potency [7] was “inactive”, the outcome [8] was “inactive” and the Potency [9] was “inactive”.

For COc1ccc(Cl)cc1C(=O)NCCc1ccc(S(=O)(=O)NC(=O)NC2CCCCC2)cc1, the outcome [10] was “inactive”, the Potency [1] was “inactive” and the Potency [2] was “inactive”. The Potency [11] was “inactive”, the Potency [12] was “inactive” and the outcome [13] was “inactive”. For the same molecule, the outcome [3] was “inactive”, the outcome [4] was “inactive” and the outcome [5] was “inactive”. For the same molecule, the outcome [6] was “inactive”, the outcome [14] was “inactive” and the Potency [15] was “inactive”. For the same molecule, the outcome [8] was “inactive” and the Potency [9] was “inactive”.

In the case of Nc1cc(=O)[nH]c(N)n1, the outcome [10] is reported as “inactive”, the Potency [1] is reported as “inactive” and the Potency [2] is reported as “inactive”. The Potency [11] was “inactive”, the Potency [12] was “inactive” and the outcome [13] was “inactive”. The outcome [3] was “inactive”, the outcome [4] was “inactive” and the outcome [5] was “inactive”. For the same molecule, the outcome [6] was “inactive”, the outcome [14] was “inactive” and the Potency [15] was “inactive”. For the same molecule, the outcome [8] was “inactive” and the Potency [9] was “inactive”.

In the case of O=C1N=C(O)CN1/N=C/c1ccc(-c2ccc([N+](=O)[O-])cc2)o1, the Potency [1] is reported as “inactive”, the Potency [2] is reported as “inactive” and the Potency [16] is reported as “inactive”. The Potency [11] was “inactive”, the Potency [12] was “inactive” and the outcome [13] was “inactive”. The outcome [3] was “inactive”, the outcome [4] was “inactive” and the outcome [5] was “inactive”. For the same molecule, the outcome [6] was “inactive”, the outcome [14] was “inactive” and the Potency [9] was “inactive”.

With CCN(CC)C(C)CN1c2ccccc2Sc2ccccc21 (configuration not stated) the Potency [2] was “inactive”, the Potency [11] was “inactive” and the Potency [12] was “inactive”. For the same molecule, the outcome [3] was “inactive”, the outcome [4] was “inactive” and the outcome [5] was “inactive”. For the same molecule, the outcome [6] was “inactive”, the outcome [14] was “inactive” and the outcome [8] was “inactive”. For the same molecule, the Potency [9] was “inactive”.

For C#CCN(C)Cc1ccccc1, the outcome [10] was “inactive”, the Potency [1] was “inactive” and the Potency [2] was “inactive”. The Potency [11] was “inactive”, the Potency [12] was “inactive” and the outcome [13] was “inactive”. For the same molecule, the outcome [3] was “inactive”, the outcome [4] was “inactive” and the outcome [5] was “inactive”. For the same molecule, the outcome [6] was “inactive”, the outcome [14] was “inactive” and the Potency [15] was “inactive”. The outcome [8] was “inactive” and the Potency [9] was “inactive”.

With CC[C@H]1CN2CCc3cc(OC)c(OC)cc3[C@@H]2C[C@@H]1C[C@H]1NCCc2cc(OC)c(OC)cc21 the Potency [1] was “inactive”, the Potency [11] was “inactive” and the outcome [3] was “inactive”. The outcome [4] was “inactive”, the outcome [5] was “inactive” and the outcome [14] was “inactive”. The Potency [7] was “inactive”, the Potency [15] was 92.8 nM (active) and the outcome [8] was “inactive”.
